Source: PubChem
NALP3 yeast inh: blocks the NALP3 inflammasome reconstituted in yeast | Yeast reconstituted NLRP3/ASC/caspase-1, beta-gal luminescence, 24 h | inhibition, % at 10 µM | 0.39% of 330,000 active | AID 2825;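 active means inhibition of 50% or more; inactive means inhibition below 50%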;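 further: plate controls were induced DMSO wells for no effect and uninduced yeast grown without galactose for full effect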
tim10-1 inh: tim10-1 yeast growth inhibition; AID 463190; S. cerevisiae tim10-1 ts strain growth, BacTiter-Glo, 24 h; inhibition, % at 20 µM; 2.2% of 330,000 active;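 active means inhibition of at least 40%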;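 further: mutant grown at 25 °C; 0% = DMSO wells with yeast and 100% = wells holding no yeast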
TIM10 inh: growth inhibitors of TIM10 yeast strain; S. cerevisiae TIM10 strain growth, BacTiter-Glo luminescence, 24 h; inhibition, % at 10 µM; 1.4% of 330,000 active; AID 463195;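 active means inhibition of 40% or more at the single tested concentration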;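 further: wild-type TIM10 isogenic control strain grown at permissive 25 °C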
PfHsp90 set2: reduces growth (ATP signal) of yeast expressing P. falciparum Hsp90. S. cerevisiae expressing PfHsp90, BacTiter-Glo ATP, 48 h; yeast lacking PDR1 and PDR3 efflux regulators. inhibition, % at 9.4 µM. AID 504621. 0.32% of 310,000 active;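 active means every replicate shows inhibition above about 80%, whatever the replicate mean, limit read from the data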;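 further: 0% = DMSO neutral controls and 100% = 20 µM radicicol positive controls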
tim23-1 inh: tim23-1 yeast growth inhibition | 1.3% of 330,000 active | S. cerevisiae tim23-1 growth, BacTiter-Glo luminescence, 24 h | inhibition, % at 20 µM;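 active means growth inhibition of the mutant yeast at or above 50%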;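 further: temperature-sensitive mutant grown at 25 °C; plate controls were DMSO-treated mutant yeast for no effect and medium wells lacking yeast for full effect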
tim10-1 conf: confirmation of tim10-1 mutant yeast growth inhibitors | shares compounds with tim10-1 inh | S. cerevisiae tim10-1 ts strain growth, BacTiter-Glo, 24 h | inhibition, % at 20 µM | 56% of 7,400 active | AID 463213;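 active means inhibition of yeast growth at or above a set limit in either of two repeat tests at 20 µM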;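 further: tim10-1 mutant grown at permissive 25 °C to find synthetic lethal compounds; 0% = DMSO yeast wells and 100% = medium wells without yeast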
Numbers without * were called inactive; ? = inconclusive; / = not tested or not shown. Shown are actives, neighbours in structure and some others; about 3.7% of the full set was active somewhere.

SMILES	NALP3 yeast inh	tim10-1 inh	TIM10 inh	PfHsp90 set2	tim23-1 inh	tim10-1 conf
CCCCCNc1nc(-c2ccccc2)cs1	22	26	1	/	14	/
CC(C)OCCCNC(=O)c1cn(C)c2ccc(S(=O)(=O)N3CCCC3)cc2c1=O	14	-2	-10	3	-13	/
Cc1cc(C)c(NC(=O)CN(C)C(C)C(=O)N2CCc3ccccc32)c(C)c1 (centres undefined)	15	26	12	-7	23	/
CC(=O)c1c(O)cc(=O)n(-c2ccccc2)c1-c1cccc2ccccc12	-6	0	-2	-6	-5	/
O=S(=O)(Nc1cc(Sc2ncn[nH]2)c(O)c2ccccc12)c1ccccc1	36	50*	30	0	48	27
CCN(CC(=O)Nc1cccc(OC)c1)C(=O)c1ccc(C)s1	2	18	13	-7	3	/
N=c1c2c(-c3ccccc3)c(-c3ccccc3)n(Cc3ccco3)c2ncn1CCO	7	43*	32	-8	36	28
N#CC(C#N)=Cc1cc2ccccc2nc1N1CCOCC1	-6	44*	26	-31	49	21
Cc1ccc(C2NC(c3ccc(C)cc3)C(C)C(=O)C2C)cc1 (centres undefined)	12	23	12	-5	30	/
CN1C(=O)/C(=C\c2ccccc2F)Sc2ccc(C(=O)NC3CCN(Cc4ccccc4)CC3)cc21	20	43*	-14	-5	12	-50
COc1ccc(C2C=C(C34CC5CC(CC(C5)C3)C4)NC(=S)N2)cc1OC (centres undefined)	-4	56*	8	-36	40	17
C/C(=N\NC(N)=S)c1ccc2c(c1)OCCO2	16	17	-3	-24	10	/
N=c1n(Cc2ccccc2)c2ccccc2n1CC(O)COc1ccc(Cl)cc1Cl (centres undefined)	21	40*	18	-24	7	-1
CCOC(=O)c1c(C2COc3ccccc3O2)csc1N (centres undefined)	-8	45*	10	17	21	15
COc1ccc(/C=C(\C#N)C(=O)NCC2CCCO2)cc1OC (centres undefined)	-2	40*	23	/	46	11
O=C(O)C(c1ccccc1)C(O)c1ccc2c(c1)OCO2 (centres undefined)	/	/	/	-6	/	/
Cc1cc(Nc2ccccc2Cl)nc(-c2ccccc2O)n1	8	53*	21	-20	32	41*
Cc1onc(-c2ccccc2)c1C(=O)N/N=C/c1cc(Br)c(Br)o1	-3	27	20	-27	27	/
CC(C)COc1ccc(C(=O)CCN2CCCCC2)cc1	9	54*	-10	7	18	-8
CC(NC(=O)C12CC3CC(CC(C3)C1)C2)c1ccc2c(c1)OCCO2 (centres undefined)	9	45*	8	/	24	25
FC(F)(F)c1cccc(NC(=S)NCc2ccc(Cl)cc2)c1	-6	43*	39	10	8	18
CN(C)c1ccc(NC(=O)CCN2C(=O)c3cccc([N+](=O)[O-])c3C2=O)cc1	14	-10	-2	7	5	/
O=C(NCc1ccccc1)c1cc(-c2cccs2)on1	37	6	-7	-5	11	/
COc1ccc(/C(N)=N/OC(=O)c2cccc([N+](=O)[O-])c2)cc1OC	14	42*	6	/	11	15
CC(C(=O)NCc1ccccc1)N(Cc1ccccc1Cl)C(=O)c1snc(C(N)=O)c1N (centres undefined)	26	9	-2	17	10	/
SMILES	NALP3 yeast inh	tim10-1 inh	TIM10 inh	PfHsp90 set2	tim23-1 inh	tim10-1 conf
O=[N+]([O-])c1ccc(Sc2nccn2Cc2ccccc2)c([N+](=O)[O-])c1	25	51*	35	-11	39	26
CCOC(=O)N1C(=O)NC(=O)C1c1ccc(OC)cc1 (centres undefined)	/	/	/	-6	/	/
COC(=O)c1cn(-c2ccc(Cl)cc2)c(=O)c2ccccc12	10	44*	25	-22	39	29
CN(C)NC(=S)Nc1cccc(C(F)(F)F)c1	13	16	4	-13	-5	/
COc1ccc(C(O)(CCN2CCCCC2)C2CCCCC2)cc1 (centres undefined)	-1	20	-4	-13	11	/
COc1cc2c(c(OC)c1OC)C(c1ccc3c(c1)OCO3)CC(=O)O2 (centres undefined)	/	-1	-14	-11	14	/
O=C(NCC(=O)N(c1ccccc1)C(C(=O)NC1CCCCC1)c1ccncc1)c1ccco1 (centres undefined)	-21	9	-10	-5	3	/
Cc1cccc(C(=O)O/N=C/c2c(N3CCOCC3)n(C)c3ccccc23)c1	46	41*	25	/	19	15
CCc1noc(C)c1C(=O)Nc1cc(C(F)(F)F)ccc1-n1cncn1	14	16	3	/	11	/
COc1ccc(-n2cnc3cc(NCc4ccccn4)ccc32)cc1	21	-16	23	18	12	/
OC1(c2ccc(OC(F)F)cc2)CSC(=Nc2cccnc2)N1C1CC1 (centres undefined)	12	41*	-10	19	-1	24
O=C(Nc1ccc(Cl)cc1)C1CCCN(c2ncnc3c2nc2n3CCCCC2)C1 (centres undefined)	21	53*	4	-13	41	12
NC(=O)N/N=C/c1coc2ccc3ccccc3c2c1=O	-6	10	4	-27	-3	/
Cc1ccc2c(c1)c1c3n2CCN(C(=O)CCl)C3CCC1 (centres undefined)	-6	43*	6	14	22	30
CCO[C@H]1OC(C(=O)NCc2nc3ccccc3[nH]2)=C[C@@H](c2ccc3c(c2)OCO3)[C@@H]1CCCO	5	-3	-1	-19	-3	/
CCCCN1C(=O)C2(NNc3ccccc3O2)c2ccccc21 (centres undefined)	8	43*	31	6	33	19
Cc1cc(C)c(S(=O)(=O)NCC(CCC(=O)O)C(F)(F)F)c(C)c1 (centres undefined)	0	9	13	-4	8	/
CC1(C)CC(NC(=O)C23CCC(C)(/C(=N/O)C2)C3(C)C)CC(C)(C)N1 (centres undefined)	-1	12	-23	/	-2	/
COC(=O)C1=C(C)NC(C)=C(C(=O)O[C@@H]2CCCN(Cc3ccccc3)C2)[C@@H]1c1cccc([N+](=O)[O-])c1	27	45*	26	16	28	31
COc1ccc(-c2sc3ccccc3c2-c2ccc(O)cc2)cc1	23	-11	35	?	35	/
O=S(=O)(C/C(=C/CO)S(=O)(=O)c1ccccc1)c1ccccc1	-3	44*	18	-32	26	19
Cc1ccc(-c2cc(-c3ccccc3)nc(N/N=C/c3cccnc3)n2)cc1	21	44*	16	-2	16	25
O=c1c2c(-c3cccs3)csc2ncn1/N=C/c1ccc(OC(F)F)cc1	23	47*	38	0	46	39*
CC(C)(C)[C@H]1COC(=O)CCCC/C=C\C[C@H](CC(=O)NCCO)C(=O)N1	1	-11	-2	-1	-8	/
